Experimental data from ChEMBL document CHEMBL1157539, “Thousands of chemical starting points for antimalarial lead identification” (Nature, 2010).

What follows are molecules tested on Plasmodium falciparum (assay: GSK_TCMDC: Inhibition of Plasmodium falciparum 3D7 in whole red blood cells, using parasite LDH activity as an index of growth. Test compounds present at 2uM).
Type: functional

| SMILES | Inhibition |
| --- | --- |
| O=C(O)/C=C\C(=O)O.OCCN1CCN(C2Cc3ccc(F)cc3Sc3ccc(Cl)cc32)CC1 (configuration not stated) | 98% |
| CCNc1cc(C(=O)N[C@@H](Cc2ccccc2)[C@H](O)CNC(C)(C)CSCC(C)C)cc(N2CCCC2=O)c1 | 100% |
| O=C(Nc1cccc(C(F)(F)F)c1)NC1CCN(c2ccnc3ccccc23)C1.O=C(O)C(F)(F)F (configuration not stated) | 100% |
| CN1CCN(c2ccnc3ccc(NC(=O)Nc4cccc5c(C#N)cccc45)cc23)CC1 | 91% |
| COc1ccc(Cl)cc1-c1nc(C(=O)NCCN2CCCCC2)c(C)s1.O=C(O)C(F)(F)F | 97% |
| COc1nc2c(CCN3CCC(NCc4ccc5c(c4)NC(=O)CO5)CC3)c(Cl)cnc2cc1F.Cl | 99% |
| CCCCCCNC(=O)C1Cc2c([nH]c3cc(Cl)ccc23)C2(CCN(Cc3ccccc3)CC2)N1 (configuration not stated) | 90% |
| COc1cc(Nc2ncnc3cc(OC)c(OC)cc23)cc([N+](=O)[O-])c1.Cl | 97% |
| CCCCCC(=O)N1CCOC(CCN2CCC(c3ccccc3)CC2)(c2ccc(Cl)c(Cl)c2)C1 (configuration not stated) | 89% |
| Cc1cccc2nc(-c3ccc(-c4ccc(CNCc5cccc(N)c5)cc4)s3)[nH]c12.O=C(O)C(F)(F)F | 100% |
| Cc1cccc2nc(-c3ccc(-c4cccc(CNCc5ccc(S(C)(=O)=O)cc5)c4)s3)[nH]c12.O=C(O)C(F)(F)F | 100% |
| O=C1CN(C(=O)CCC2CCCC2)C(c2ccc(F)cc2)c2cc(F)ccc2N1 (configuration not stated) | 100% |
| COc1ccc2c(-c3ccccc3)noc2c1 | 98% |
| CC(=O)c1c(Cc2ccccc2Cl)c[nH]c1C | 95% |
| Cc1cc(Cl)ccc1NC(=O)Nc1ccc2nccc(N3CCN(C)CC3)c2c1 | 100% |
| C=CCOc1ccc(C(=O)Nc2nonc2-c2ccc(OC)c(OC)c2)cc1 | 100% |
| O=C(Nc1ccc(Cl)cc1)c1ccc(CN2CCCN(Cc3ccc(F)cc3)CC2)cc1.O=C(O)C(F)(F)F | 91% |
| O=C(CNC(=O)c1ccc(O)cc1)Nc1cccc(-c2cccc(-c3nc4cc(C(F)(F)F)ccc4[nH]3)c2)c1 | 96% |
| O=c1cc(NCCC(CNCc2ccc(Br)o2)NCc2cc(Br)cc(Br)c2)[nH]c2ccccc12 (configuration not stated) | 98% |
| O=C(/C=C/c1ccc(Cl)c(Cl)c1)N1CCN(C(=O)Nc2ccc(C(F)(F)F)cc2)CC1 | 98% |
| OC(CNCc1ccccc1OCc1ccccc1)c1cccc(I)c1 (configuration not stated) | 100% |
| O=C(O)C(F)(F)F.O=C1OC2(CCN(Cc3cccc(-c4ncc[nH]4)c3)CC2)CN1CCNCc1ccccc1 | 94% |
| O=C(NCCCNc1nc2ccccc2[nH]1)c1cccc(OC(F)(F)F)c1 | 100% |
| O=C1C(c2ccccc2)=C(Nc2cc(Cl)cc(Cl)c2)c2ccccc21 | 96% |
| CN1CCN(c2ccnc3ccc(NC(=O)Nc4ccc(-c5ccncc5)c(C#N)c4)cc23)CC1 | 100% |
| CCOC(=O)N1CCN(CCCCNc2c3ccc(Cl)cc3nc3ccc(OC)cc23)CC1.Cl | 100% |
| CCNc1cc(C(=O)N[C@@H](Cc2ccoc2)[C@H](O)CNC(C)CCCC(C)C)cc(N2CCCCS2(=O)=O)c1.Cl (some centres not stated) | 99% |

The molecules below were run on Plasmodium falciparum (assay: GSK_TCMDC: Inhibition of Plasmodium falciparum Dd2 in whole red blood cells, using parasite LDH activity as an index of growth. Test compounds present at 2uM).
Type: functional

| SMILES | Inhibition |
| --- | --- |
| O=C(Nc1ccc(-c2ccccc2)cc1)Nc1cccc(Cn2ncc(N3CCNCC3)c(Cl)c2=O)c1.O=C(O)C(F)(F)F | 59% |
| COc1c(C2CCN(CCCCNC(=O)c3ccc(-c4ccc(C(=O)C(F)(F)F)cc4)cc3)CC2)ccc2c1CCCC2 | 33% |
| CCN(CC)S(=O)(=O)c1ccc(Cl)c(C(=O)Nc2ccc3nc(C)sc3c2)c1 | 94% |
| O=C(/C=C/c1ccc(Cl)c(Cl)c1)NCCCCCN1CCCC(CNS(=O)(=O)c2cccc(C(F)(F)F)c2)C1 (configuration not stated) | 0% |
| COc1ccccc1-c1cccc(-c2cccc(NC(=O)c3ccc([N+](=O)[O-])o3)c2)n1 | 59% |
| CN(C)CCNCc1cccc(-c2ccc3c(Nc4ccc(Oc5ccccn5)cc4)ccnc3c2)c1 | 100% |
| O=C(Nc1ccc2c(c1)CCN2C1CCN(Cc2cccc(F)c2F)C1)c1ccco1 (configuration not stated) | 90% |
| Cc1cc2nc(-c3ccc(/C=C/C(=O)NC4CCCCC4)cc3)[nH]c2cc1C | 10% |
| C#CCOc1ccc(N2C(N)=NC(N)=NC2(C)C)cc1.Cl | 0% |
| CC(C)(C)c1ccc(CN2CCC(CNC(=O)c3cc(-c4cccc(C(F)(F)F)c4)cs3)C2)cc1.O=C(O)C(F)(F)F (configuration not stated) | 84% |
| O=C(O)C(F)(F)F.c1cc(CN2CCCCC2)cc(-c2cccc(-c3nc4ccccc4[nH]3)c2)c1 | 37% |
| CCC[C@@H]1CCN[C@H]([C@H](O)c2ccnc3ccc(OC)cc23)C1.Cl | 69% |
| O=C(/C=C/c1ccc(Cl)c(Cl)c1)N1CCC(NCc2c[nH]c3ccccc23)CC1 | 4% |
| O=C(O)/C=C\C(=O)O.OCCN1CCN(C2Cc3ccc(F)cc3Sc3ccc(Cl)cc32)CC1 (configuration not stated) | 26% |
| CCNc1cc(C(=O)N[C@@H](Cc2ccccc2)[C@H](O)CNC(C)(C)CSCC(C)C)cc(N2CCCC2=O)c1 | 97% |
| O=C(Nc1cccc(C(F)(F)F)c1)NC1CCN(c2ccnc3ccccc23)C1.O=C(O)C(F)(F)F (configuration not stated) | 69% |
| CN1CCN(c2ccnc3ccc(NC(=O)Nc4cccc5c(C#N)cccc45)cc23)CC1 | 40% |
| COc1ccc(Cl)cc1-c1nc(C(=O)NCCN2CCCCC2)c(C)s1.O=C(O)C(F)(F)F | 10% |
| COc1nc2c(CCN3CCC(NCc4ccc5c(c4)NC(=O)CO5)CC3)c(Cl)cnc2cc1F.Cl | 21% |
| CCCCCCNC(=O)C1Cc2c([nH]c3cc(Cl)ccc23)C2(CCN(Cc3ccccc3)CC2)N1 (configuration not stated) | 56% |

| SMILES | Inhibition |
| --- | --- |
| COc1cc(Nc2ncnc3cc(OC)c(OC)cc23)cc([N+](=O)[O-])c1.Cl | 6% |
| CCCCCC(=O)N1CCOC(CCN2CCC(c3ccccc3)CC2)(c2ccc(Cl)c(Cl)c2)C1 (configuration not stated) | 51% |
| Cc1cccc2nc(-c3ccc(-c4ccc(CNCc5cccc(N)c5)cc4)s3)[nH]c12.O=C(O)C(F)(F)F | 78% |
| Cc1cccc2nc(-c3ccc(-c4cccc(CNCc5ccc(S(C)(=O)=O)cc5)c4)s3)[nH]c12.O=C(O)C(F)(F)F | 91% |
| O=C1CN(C(=O)CCC2CCCC2)C(c2ccc(F)cc2)c2cc(F)ccc2N1 (configuration not stated) | 75% |
| COc1ccc2c(-c3ccccc3)noc2c1 | 34% |
| CC(=O)c1c(Cc2ccccc2Cl)c[nH]c1C | 53% |
| Cc1cc(Cl)ccc1NC(=O)Nc1ccc2nccc(N3CCN(C)CC3)c2c1 | 74% |
| C=CCOc1ccc(C(=O)Nc2nonc2-c2ccc(OC)c(OC)c2)cc1 | 91% |
| O=C(Nc1ccc(Cl)cc1)c1ccc(CN2CCCN(Cc3ccc(F)cc3)CC2)cc1.O=C(O)C(F)(F)F | 8% |
| O=C(CNC(=O)c1ccc(O)cc1)Nc1cccc(-c2cccc(-c3nc4cc(C(F)(F)F)ccc4[nH]3)c2)c1 | 28% |
| O=c1cc(NCCC(CNCc2ccc(Br)o2)NCc2cc(Br)cc(Br)c2)[nH]c2ccccc12 (configuration not stated) | 90% |
| O=C(/C=C/c1ccc(Cl)c(Cl)c1)N1CCN(C(=O)Nc2ccc(C(F)(F)F)cc2)CC1 | 100% |
| OC(CNCc1ccccc1OCc1ccccc1)c1cccc(I)c1 (configuration not stated) | 100% |
| O=C(O)C(F)(F)F.O=C1OC2(CCN(Cc3cccc(-c4ncc[nH]4)c3)CC2)CN1CCNCc1ccccc1 | 0% |
| O=C(NCCCNc1nc2ccccc2[nH]1)c1cccc(OC(F)(F)F)c1 | 27% |
| O=C1C(c2ccccc2)=C(Nc2cc(Cl)cc(Cl)c2)c2ccccc21 | 94% |
| CN1CCN(c2ccnc3ccc(NC(=O)Nc4ccc(-c5ccncc5)c(C#N)c4)cc23)CC1 | 99% |
| CCOC(=O)N1CCN(CCCCNc2c3ccc(Cl)cc3nc3ccc(OC)cc23)CC1.Cl | 98% |
| CCNc1cc(C(=O)N[C@@H](Cc2ccoc2)[C@H](O)CNC(C)CCCC(C)C)cc(N2CCCCS2(=O)=O)c1.Cl (some centres not stated) | 68% |
